Experimental findings from PubChem BioAssay (Tox21) are described below.

Experiment [1] can be described thus: Nuclear factor erythroid 2-related factor 2/antioxidant responsive element (Nrf2/ARE) small molecule agonists: qHTS cell viability counter screen in human keratinocytes (AID 1919968; active = well fitted curve in the direction sought with a large enough effect in the repeat runs; an effect the other way counts as inactive or inconclusive; also: nearly all actives have a fitted effect of over 55% in size). Put shortly: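 Parallel cytotoxicity read: KeratinoSens HaCaT cells, compound treatment 23 h, viability by CellTiter-Fluor fluorescence 1 h post-reagent.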
(In qHTS, concentration-response curves come from the screen itself.)

Experiment [2] in a line: Nuclear factor erythroid 2-related factor 2/antioxidant responsive element (Nrf2/ARE) small molecule agonists: luciferase reporter gene qHTS assay in human keratinocytes (AID 1919969). Also: nearly all actives have a fitted effect of over 35% in size.
In experiment [3] the target is Gonadotropin-releasing hormone receptor (Homo sapiens) (UniProt P30968). In words: Human gonadotropin-releasing hormone receptor (GnRHR) small molecule agonists, calcium flux assay in GnRHR-HEK293 cells (AID 1920063). Also: nearly all actives have a fitted effect of over 35% in size. Put shortly:
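Calcium flux, agonist mode, human GnRHR stably integrated in HEK293; dye 1 h at 37 C before compound; Ex/Em=480/540 kinetic read, 3 min; 15 concentrations, triplicate.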
(In general: Calcium assays in cells follow changes in intracellular calcium, usually with a dye or a luminescent sensor.)

Experiment [4] can be described thus: G protein-coupled receptor (GPCR) small molecule agonists, calcium flux assay: HEK293 wild type cell line counter screen (AID 1920065). The method, boiled down: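 Non-specific calcium responders were flagged by adding DMSO-dissolved compounds to dye-loaded cells and reading 480/540 nm fluorescence each second for 3 min; ATP served as positive control.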
The nature of experiment [5]: p53 small molecule agonists, cell-based qHTS assay with human liver microsomes (AID 1963577).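 Also: p53 response element beta-lactamase reporter cells with liver microsomes plus NADPH.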 The method, boiled down:
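In this qHTS, p53 response-element beta-lactamase cells receive test compound together with a microsome/NADPH activating system (0.5 mg/mL final each) and are incubated 16 h at 37 C before LiveBLAzer fluorescence detection.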

A short description of experiment [6]: p53 small molecule agonists, cell-based qHTS assay with human liver microsomes: qHTS cell viability counter screen (AID 1963579). Also: nearly all actives have a fitted effect of over 45% in size. The method, boiled down:
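Metabolically activated exposure: compounds, human liver microsomes and NADPH (0.5 mg/mL final apiece) were added to p53RE-bla cells seeded 5 h earlier, left 16 h at 37 C, and then assessed for viability by CellTiter-Glo luminescence.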

Experiment [7] is described as follows: p53 small molecule agonists, cell-based qHTS assay: qHTS cell viability counter screen (AID 1963581). Also: nearly all actives have a fitted effect of over 45% in size. The method, boiled down: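 Multiplexed with the reporter read, a CellTiter-Glo step (30 min, room temperature) gauges ATP-based viability of HCT-116 p53RE-bla cells after 16 h compound incubation at 37 C.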
A short description of experiment [8]: p53 small molecule agonists, cell-based qHTS assay (AID 1963582; active = well fitted activation curve with a large enough effect in the signal ratio in the repeat runs, not every such curve was filed as active; the % refers to the signal ratio). The method, boiled down: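 Beta-lactamase reporter cells (p53RE-bla) treated with compounds for 16 h at 37 C; FRET substrate, 2 h, room temperature; fluorescence intensity.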
The target in experiment [9] is 5-hydroxytryptamine receptor 2A (Homo sapiens) (UniProt P28223). As to the kind of experiment: 5-hydroxytryptamine receptor 2A (HTR2A) small molecule antagonists, cell-based qHTS assay (AID 1963586). Also: nearly all actives have a fitted effect of over 45% in size. Put shortly: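 CHO cells stably expressing human HTR2A were plated for 18 h at 37 C, then loaded with calcium dye for 1 h. Compounds were preincubated 5 min at room temperature before DOI (4 nM solution) was added. Kinetic fluorescence was read for 3 min.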

The target is the same in experiment [10]. In words: 5-hydroxytryptamine receptor 2A (HTR2A) small molecule agonists, cell-based qHTS assay (AID 1963587). Also: nearly all actives have a fitted effect of over 30% in size. The method, boiled down:
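HTR2A-CHO cells, plated 18 h at 37 C/5% CO2, dye-loaded 1 h at 37 C; compounds in DMSO added by pin tool (agonist mode). Intracellular calcium flux read as kinetic fluorescence on FDSS over 2 min at 1 s intervals.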

Experiment [11] addresses Muscarinic acetylcholine receptor M1 (Homo sapiens) (UniProt P11229). As to the kind of experiment: Cholinergic receptor muscarinic 1 (CHRM1) small molecule antagonists, cell-based qHTS assay (AID 1963588). Also: nearly all actives have a fitted effect of over 40% in size. Put shortly:
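Compounds were tested at 15 concentrations in three independent runs. Dye-loaded CHRM1-CHO cells were exposed 5 min at room temperature before stimulation by acetylcholine added at 50nM. Intracellular calcium was read kinetically on FDSS for 3 min.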

The target is the same in experiment [12]. As to the kind of experiment: Cholinergic receptor muscarinic 1 (CHRM1) small molecule agonists, cell-based qHTS assay (AID 1963589). Also: nearly all actives have a fitted effect of over 35% in size. The method, boiled down:
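qHTS, 15-point titration, 3 independent runs: compounds pin-transferred onto dye-loaded CHRM1-CHO cells (human M1), calcium fluorescence followed every second to detect agonism.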

A short description of experiment [13]: cAMP Responsive Elements (CRE) small molecule agonists, cell-based qHTS assay (AID 1963590). Put shortly: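 Quantitative HTS for CRE agonists: HEK 293T CRE-bla cells, overnight plating, 3 h compound incubation at 37 C/5% CO2, then 2 h room-temperature LiveBLAzer B/G FRET substrate loading.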
The nature of experiment [14]: cAMP Responsive Elements (CRE) small molecule antagonists, cell-based qHTS assay (AID 1963591; active = well fitted inhibition curve with a large enough effect in the signal ratio in the repeat runs, not every such curve was filed as active; the % refers to the signal ratio). The method, boiled down: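 Fluorescence intensity from cleaved LiveBLAzer B/G substrate (2 h, room temperature) quantified CRE-bla activity in HEK 293T cells exposed 3 h to compound with 0.25 uM final NKH477.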
Experiment [15] deals with Beta-2 adrenergic receptor (Homo sapiens) (UniProt P07550). As to the kind of experiment: Adrenergic beta2 receptor (ADRB2) small molecule antagonists, cell-based qHTS assay (AID 1963592). Also: series mostly up to about 92 µM; nearly all actives have a fitted effect of over 50% in size. Put shortly: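 Assay format: CHO-ADRB2 cells, 18-20hr seeding at 37C/5% CO2, then compound plus 1nM isoproterenol agonist mix for 0.5hr RT. Homogeneous time-resolved fluorescence cAMP detection after 1hr, expressed as 665/615 nm ratio.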

Experiment [16] concerns the target KiSS-1 receptor (Homo sapiens) (UniProt Q969F8). In words: Human kisspeptin (KISS1R) small molecule agonists, calcium flux assay in KISS1R-HEK293 cells (AID 1920064; active = well fitted curve in the direction sought with a large enough effect in the repeat runs; an effect the other way counts as inactive or inconclusive). The method, boiled down:
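Triplicate 15-concentration series were applied to dye-loaded human KISS1R HEK293 cells, and agonist-evoked calcium fluorescence was captured for 3 min.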

Experiment [17] in a line: p53 small molecule agonists, cell-based qHTS assay with rat liver microsomes: qHTS cell viability counter screen (AID 1963580). Also: nearly all actives have a fitted effect of over 45% in size. Put shortly: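 Counter screen for cytotoxicity under metabolic activation: rat liver microsomes and NADPH, 0.5 mg/mL final each, added with compounds to p53RE-bla HCT-116 cells; 16 h at 37 C, then ATP luminescence read.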
Experiment [18] addresses D(2) dopamine receptor (Homo sapiens) (UniProt P14416). In words: Dopamine D2 receptor (DRD2) small molecule agonists, cell-based qHTS assay (AID 1963594). Also: nearly all actives have a fitted effect of over 35% in size. Also: potency is read from the fitted curve at half-maximal effect. Put shortly: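 HEK293 cells stably expressing DRD2 were cultured 24 h at 37 C, then given Ro20-1724 (0.1 mM final) and compounds for 10 min at room temperature. NKH477 (200nM) was then added for 30 min. cAMP was read by HTRF.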

For experiment [19] the target is unchanged. In words: Dopamine D2 receptor (DRD2) small molecule antagonists, cell-based qHTS assay (AID 1963595; active = well fitted inhibition curve with a large enough effect in the signal ratio in the repeat runs, with a control signal flat; the % refers to the signal ratio). The method, boiled down:
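HEK293 cells stably expressing DRD2 were preincubated with 0.1 mM Ro20-1724, then with compound for 10 min at room temperature. Cells were stimulated with 200 nM NKH477 plus 12 nM quinpirole for 30 min, and cAMP was read by HTRF.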

Experiment [20] can be described thus: p53 small molecule agonists, cell-based qHTS assay with rat liver microsomes (AID 1963578). Put shortly:
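Agonist mode in p53RE-bla reporter cells, with compounds co-incubated 16 h at 37 C alongside 0.5 mg/mL rat liver microsomes and 0.5 mg/mL NADPH (final), followed by a 2 h LiveBLAzer detection step.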

Inconclusive results are not listed. Activity calls are given as the source filed them. Unless noted, calls follow the shape of the full dose curve.

Chain of 5-hydroxytryptamine receptor 2A (Homo sapiens) (P28223 whole entry, looked up): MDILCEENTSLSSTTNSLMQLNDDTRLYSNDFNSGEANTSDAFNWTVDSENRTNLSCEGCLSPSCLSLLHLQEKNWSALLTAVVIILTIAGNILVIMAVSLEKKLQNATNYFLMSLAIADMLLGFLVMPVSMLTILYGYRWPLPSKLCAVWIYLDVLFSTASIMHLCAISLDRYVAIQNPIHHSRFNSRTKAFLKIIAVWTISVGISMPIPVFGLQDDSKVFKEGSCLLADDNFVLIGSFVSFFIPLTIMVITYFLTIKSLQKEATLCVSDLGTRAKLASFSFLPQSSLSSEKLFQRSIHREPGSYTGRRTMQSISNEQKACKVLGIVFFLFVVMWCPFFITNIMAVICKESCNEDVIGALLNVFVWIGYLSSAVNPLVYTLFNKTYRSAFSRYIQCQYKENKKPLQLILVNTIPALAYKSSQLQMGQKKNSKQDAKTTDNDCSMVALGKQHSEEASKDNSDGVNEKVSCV
Chain of D(2) dopamine receptor (Homo sapiens) (P14416 whole entry, looked up): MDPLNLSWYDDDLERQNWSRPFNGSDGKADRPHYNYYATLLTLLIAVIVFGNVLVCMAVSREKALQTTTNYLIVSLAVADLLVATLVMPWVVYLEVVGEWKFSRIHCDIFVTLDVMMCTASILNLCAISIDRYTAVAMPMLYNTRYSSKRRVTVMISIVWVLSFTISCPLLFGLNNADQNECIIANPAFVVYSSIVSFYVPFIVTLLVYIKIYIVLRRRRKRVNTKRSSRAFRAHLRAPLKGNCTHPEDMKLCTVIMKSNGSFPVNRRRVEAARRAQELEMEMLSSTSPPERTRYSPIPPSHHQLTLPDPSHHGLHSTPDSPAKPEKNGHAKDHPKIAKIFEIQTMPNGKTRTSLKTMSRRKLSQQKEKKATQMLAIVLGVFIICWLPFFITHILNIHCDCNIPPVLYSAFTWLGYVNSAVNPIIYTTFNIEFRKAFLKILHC
Chain of Gonadotropin-releasing hormone receptor (Homo sapiens) (P30968 whole entry, looked up): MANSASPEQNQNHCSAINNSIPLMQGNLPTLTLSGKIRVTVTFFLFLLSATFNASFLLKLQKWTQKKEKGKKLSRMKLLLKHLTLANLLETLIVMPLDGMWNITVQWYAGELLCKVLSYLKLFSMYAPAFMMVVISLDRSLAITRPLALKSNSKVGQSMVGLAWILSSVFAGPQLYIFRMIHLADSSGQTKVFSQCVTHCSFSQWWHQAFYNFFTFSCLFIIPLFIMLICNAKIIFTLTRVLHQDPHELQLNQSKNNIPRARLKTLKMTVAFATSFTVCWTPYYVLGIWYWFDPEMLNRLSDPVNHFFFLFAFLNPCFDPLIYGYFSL
Chain of Beta-2 adrenergic receptor (Homo sapiens) (P07550 whole entry, looked up): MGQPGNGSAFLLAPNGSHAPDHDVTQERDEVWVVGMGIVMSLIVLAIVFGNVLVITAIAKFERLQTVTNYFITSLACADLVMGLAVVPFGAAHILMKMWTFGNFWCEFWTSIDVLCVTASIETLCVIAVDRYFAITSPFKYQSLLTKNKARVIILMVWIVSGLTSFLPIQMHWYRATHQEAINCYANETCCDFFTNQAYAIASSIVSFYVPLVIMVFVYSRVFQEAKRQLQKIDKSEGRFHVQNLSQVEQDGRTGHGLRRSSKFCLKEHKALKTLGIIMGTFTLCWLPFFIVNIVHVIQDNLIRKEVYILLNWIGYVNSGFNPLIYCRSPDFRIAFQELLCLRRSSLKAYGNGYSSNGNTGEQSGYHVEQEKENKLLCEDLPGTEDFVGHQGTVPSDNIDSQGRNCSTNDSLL
Chain of Muscarinic acetylcholine receptor M1 (Homo sapiens) (P11229 whole entry, looked up): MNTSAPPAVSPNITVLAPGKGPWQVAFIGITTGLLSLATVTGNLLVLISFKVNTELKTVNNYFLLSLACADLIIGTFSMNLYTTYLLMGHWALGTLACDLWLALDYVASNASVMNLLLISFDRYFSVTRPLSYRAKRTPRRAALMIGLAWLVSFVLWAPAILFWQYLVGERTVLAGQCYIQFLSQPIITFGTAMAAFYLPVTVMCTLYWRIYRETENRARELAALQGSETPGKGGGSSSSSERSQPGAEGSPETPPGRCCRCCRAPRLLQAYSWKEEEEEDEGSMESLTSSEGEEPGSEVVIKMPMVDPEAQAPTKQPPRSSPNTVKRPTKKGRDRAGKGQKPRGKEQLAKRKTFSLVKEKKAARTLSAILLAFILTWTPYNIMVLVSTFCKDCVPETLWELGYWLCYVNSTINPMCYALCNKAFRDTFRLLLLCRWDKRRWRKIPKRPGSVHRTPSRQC
Chain of KiSS-1 receptor (Homo sapiens) (Q969F8 whole entry, looked up): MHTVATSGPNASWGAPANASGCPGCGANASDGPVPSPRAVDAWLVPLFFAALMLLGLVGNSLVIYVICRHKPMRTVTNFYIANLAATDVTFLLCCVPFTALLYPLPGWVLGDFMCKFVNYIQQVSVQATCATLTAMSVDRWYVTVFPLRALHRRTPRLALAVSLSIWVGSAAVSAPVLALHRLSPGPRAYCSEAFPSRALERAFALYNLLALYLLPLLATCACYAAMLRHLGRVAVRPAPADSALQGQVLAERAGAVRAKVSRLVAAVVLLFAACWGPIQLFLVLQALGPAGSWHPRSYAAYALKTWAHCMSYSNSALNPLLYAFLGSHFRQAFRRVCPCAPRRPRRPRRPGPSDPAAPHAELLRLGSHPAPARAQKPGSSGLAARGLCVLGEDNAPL

For the compound `O=C(O)C(F)(F)C(F)(F)C(F)(F)C(F)(F)C(F)(F)F`, the Potency entry in experiment [1], in experiment [2], in experiment [3], in experiment [4], in [5] and in experiment [6] was “inactive” each time. For the same compound, the Potency result in experiment [7], in experiment [8], in experiment [9], in experiment [10], in experiment [11] and in experiment [12] was “inactive” throughout. Moreover, the Potency result in experiment [13], in experiment [14] and in experiment [15] was “inactive” in each case.
Take `CCNP(=S)(OC)O/C(C)=C/C(=O)OC(C)C` (stereo unspecified): the Potency entry in experiment [1], in experiment [2], in experiment [3], in experiment [16], in experiment [17] and in [8] was “inactive” in each case. In addition, the Potency result in experiment [9], in [10], in experiment [11], in [12], in [13] and in experiment [14] was “inactive” throughout. For the same compound, the Potency entry in [15], in experiment [18] and in experiment [19] was “inactive” throughout.
As for `O=NN(CCO)CCO`, the Potency result in [1], in experiment [2], in experiment [3], in experiment [4], in [5] and in experiment [20] was “inactive” each time. Also, the Potency result in experiment [6], in experiment [17], in experiment [7], in experiment [8], in experiment [10] and in experiment [11] was “inactive” each time. Also, the Potency entry in [12], in experiment [13], in experiment [14], in [15] and in [18] was “inactive” in each case.
Consider `O=C(N[C@H]1CN2CCC1CC2)c1ccc2c(c1)OCCO2`, for which the Potency result in experiment [1], in experiment [2], in experiment [3], in [16], in [6] and in experiment [17] was “inactive” throughout. Further, the Potency entry in experiment [7], in [9], in experiment [10], in experiment [11], in [12] and in [13] was “inactive” each time. In addition, the Potency entry in experiment [15], in [18] and in experiment [19] was “inactive” throughout.
Turning to `CC[N+]1(CCOC(=O)C(O)(c2ccccc2)c2ccccc2)CCCCC1`, the Potency result in experiment [1], in experiment [2], in [3], in [16], in experiment [6] and in experiment [17] was “inactive” each time. Also, the Potency result in experiment [7], in experiment [14], in experiment [15], in experiment [18] and in experiment [19] was “inactive” each time.
`CCC1(c2ccccc2)C(=O)N(COC)C(=O)N(COC)C1=O`: the Potency entry in experiment [1], in experiment [2], in [3], in experiment [16], in experiment [6] and in experiment [17] was “inactive” throughout. Also, the Potency entry in experiment [7], in [10], in experiment [11], in [12], in experiment [13] and in experiment [14] was “inactive” in each case. Also, the Potency entry in experiment [15] and in experiment [19] was “inactive” in each case. Also, in [18], the Potency was 10.6 µM (active).
In the case of `Cc1c([N+](=O)[O-])c(C)c([N+](=O)[O-])c(C(C)(C)C)c1[N+](=O)[O-]`, the Potency result in experiment [1], in [2], in experiment [3], in [4], in [5] and in experiment [20] was “inactive” throughout. The Potency result in experiment [6], in experiment [7], in [9], in experiment [11], in [12] and in experiment [15] was “inactive” in each case. Besides, the Potency entry in experiment [19] is “inactive”.
For the compound `Oc1cc(Cl)cc(Cl)c1`, the Potency entry in experiment [1], in experiment [2], in experiment [3], in experiment [4], in experiment [5] and in experiment [20] was “inactive” throughout. Moreover, the Potency entry in [6], in [7], in experiment [8], in experiment [9], in experiment [10] and in [11] was “inactive” throughout. For the same compound, the Potency result in experiment [12], in experiment [14], in [15] and in [18] was “inactive” in each case.
Turning to `CS(=O)(=O)c1cc(C(F)(F)F)ccc1C(=O)c1cnoc1C1CC1`, the Potency result in experiment [1], in [2], in experiment [3], in experiment [4], in experiment [5] and in [20] was “inactive” throughout. Further, the Potency entry in [17], in experiment [8], in experiment [9], in experiment [10], in experiment [12] and in experiment [13] was “inactive” throughout. Moreover, the Potency result in [14] and in experiment [19] was “inactive” throughout.
